From PubChem BioAssay
In the library only some 9.4% were active in any assay of this set; here they are far more common.
FLuc counter: qHTS profiling assay for firefly luciferase inhibitor/activator using purifed enzyme and Km concentrations of substrates (counterscreen for miR-21 project); Luciferin 4-monooxygenase (Photinus pyralis), P08659; purified FLuc, Km substrates, luminescence inhibition; Potency, µM (top dose mostly 57.5 µM), inactives show at the highest dose activity change, negative = inhibition, most hits filed as inhibitors; hit rate 6.9% among 360,000;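 further: plate controls were vehicle for no effect and reference inhibitor for full effect; nearly all actives have a fitted effect of over 55% in size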
Target sequence (P08659 whole entry, looked up): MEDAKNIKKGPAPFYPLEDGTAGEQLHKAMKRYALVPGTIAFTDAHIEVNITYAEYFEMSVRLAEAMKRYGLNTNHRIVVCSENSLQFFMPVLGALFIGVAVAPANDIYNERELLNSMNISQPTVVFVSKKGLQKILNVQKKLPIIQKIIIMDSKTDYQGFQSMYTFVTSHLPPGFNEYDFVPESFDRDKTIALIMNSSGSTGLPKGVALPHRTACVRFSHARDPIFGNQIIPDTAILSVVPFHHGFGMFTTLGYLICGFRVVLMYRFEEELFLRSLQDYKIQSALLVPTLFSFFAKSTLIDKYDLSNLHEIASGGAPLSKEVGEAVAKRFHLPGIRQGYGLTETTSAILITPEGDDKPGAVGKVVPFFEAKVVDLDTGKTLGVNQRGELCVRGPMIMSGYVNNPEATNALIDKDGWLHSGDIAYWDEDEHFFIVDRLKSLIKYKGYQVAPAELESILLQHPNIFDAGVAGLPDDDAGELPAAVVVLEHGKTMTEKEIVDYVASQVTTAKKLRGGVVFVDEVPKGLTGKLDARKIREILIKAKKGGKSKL
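Biochemical qHTS of compounds, final roughly 60 µM downward over six points, against 10 nM purified firefly luciferase using Km concentrations of substrates (10 uM D-luciferin, 10 uM ATP) in Tris acetate pH 7.5 buffer; luminescence output.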
ELG1 genotox: qHTS screen for small molecules that induce genotoxicity in human embryonic kidney (HEK293T) cells expressing luciferase-tagged ELG1; HEK293T ELG1-luciferase reporter, luminescence, 16 h; Potency, µM (series often up to 46 µM), inactives show at the top dose activity change, positive = activation, hits mostly activators; hit rate 1.3% among 330,000; AID 504466, 2011; further: % of control where 0% means no effect; nearly all actives have a fitted effect of over 60% in size
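ELG1-luciferase HEK293T cells, 2,000/well; compound pinned in; 16 hr, 37 °C, 5% CO2; ONE-Glo, 30 min RT; luminescence on CCD imager.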
NPC1 prom act: qHTS Assay for NPC1 Promoter Activators | Huh7 NPC1 promoter luciferase reporter, 24 h | Potency, µM (doses to about 9.22 µM), without a hit: top-dose activation, actives largely listed as activators | hit rate 2.4% among 320,000 | AID 485313, 2010; further: % of control where 0% means no effect; nearly all actives have a fitted effect of over 60% in size
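Stably transfected Huh7 (NPC1 promoter→luciferase), 1500 cells/well in Opti-MEM + 10% FBS, 2 h settle, then compound 24 h at 37 °C. Luminescence after 10 min with Amplite reagent.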
ELG1 DNA repair: qHTS screen for small molecules that inhibit ELG1-dependent DNA repair in human embryonic kidney (HEK293T) cells expressing luciferase-tagged ELG1; HEK293T ELG1-luciferase reporter, luminescence, 16 h; DNA damage induced by 5-fluorouridine; Potency, µM (highest dose often 46.1 µM), without a hit: at the top dose activity change, negative = inhibition, hits mostly inhibitors; hit rate 2.3% among 330,000; AID 504467, 2011; further: on the % scale 0 is the no-effect control and ±100 the full control effect; nearly all actives have a fitted effect of over 55% in size
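Overnight (16 hr) co-exposure of 2,000 cells/well to 5-fluorouridine and compound at 37 °C preceded detection. Luciferase was quantified via ONE-Glo luminescence; loss of signal denotes inhibition.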
SMN2 splice up: qHTS Assay for Enhancers of SMN2 Splice Variant Expression; hit rate 2.8% among 210,000; Potency, µM (highest dose often 46.1 µM), for the others: top-dose activity change, positive = activation, usual class: activators; HEK293 SMN2-luciferase splicing reporter, luminescence, 30-36 h; AID 1458, 2008; further: % of control where 0% means no effect; nearly all actives have a fitted effect of over 55% in size
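HEK293 cells carry an SMN2 […]–luciferase reporter in which exon 7 inclusion puts luciferase in frame. Cells were plated 10-12 h before compound addition, then incubated 30-36 h at 37C. ONE-Glo luminescence was read; sodium butyrate at 4.5 mM final served as control.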
Rab9 prom act: qHTS Assay for Rab9 Promoter Activators; Huh7 Rab9 promoter-luciferase reporter, luminescence, 24 h; Potency, µM (top dose mostly 9.22 µM), without a hit: at the top dose activation, negative = inhibition, usual class: activators; hit rate 2.8% among 320,000; AID 485297, 2010; further: % of control where 0% means no effect; nearly all actives have a fitted effect of over 60% in size
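Stable Rab9-luc Huh7, 1500 cells/well, 2 h settle; cmpd in DMSO, 24 h, 37 °C/5% CO2; luciferase reagent 10 min RT; luminescence.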
* = called active by the depositor; ? = inconclusive; . = no result given; [ ] = another dose, or the depositor's remark. The call rests on the fitted dose curve; in most records, active means well fitted curve in the direction sought with a large enough effect; inconclusive means small, poorly fitted or top-dose-only effect, or another doubt; inactive means no such curve, though single readings can be large; an effect the other way counts as inactive or inconclusive. Potency means the concentration at half of the fitted maximal effect.

SMILES	FLuc counter	ELG1 genotox	NPC1 prom act	ELG1 DNA repair	SMN2 splice up	Rab9 prom act
COc1ccc(C(=O)O/N=C(\N)Cc2cccs2)cc1OC	5%	13%	1%	-6%	.	5%
Cc1ccc(NC(=O)N2CCc3cc(S(=O)(=O)N4CCC(C)CC4)ccc32)cc1	-4%	.	.	.	-3%	.
COc1cccc(CNS(=O)(=O)c2ccc(N3CCCCS3(=O)=O)cc2)c1	2%	.	.	.	.	.
O=C(CNC(=S)NC(=O)c1ccco1)c1ccccc1	12µM*	16%	?	?	2%	23%
O=C1c2cccc3cccc(c23)C(=O)N1OS(=O)(=O)c1ccccc1	19µM*	11%	1%	?	4%	-3%
CCOC(=O)Cc1ccc(NC(=O)N(Cc2ccc(OC)cc2)C2CCN(C(C)=O)CC2)cc1	-3%	.	.	.	.	.
CCCC(=O)Nc1nc(C)c(-c2csc(Nc3ccccc3OC)n2)s1	?	0%	-4%	23µM*	-24%	-7%
Cc1cccc(COc2ccc(-c3cc(C(F)(F)F)n4nc(C)cc4n3)cc2)c1	-8%	.	.	.	4%	.
CSc1ccc(/C=C/C(=O)c2ccc(NC(=O)C(C)C)cc2)cc1	9.5µM*	-2%	-2%	-5%	-14%	-10%
C=CCn1c(-c2ccc(OC)cc2)nc2nc3ccccc3nc21	?	14%	1%	0%	10µM*	-1%
CCOC(=O)CNC(=O)CSc1nnc(NC(=O)c2ccccc2Cl)s1	11µM*	?	24%	?	?	?
COc1ccc2nc(C)cc(N/N=C/c3cccc(OC)c3O)c2c1	17µM*	5%	-4%	2%	.	0%
O=C(Nc1ccccc1C(=O)O)c1ccc(Br)o1	19µM*	?	?	?	6%	?
COc1ccc(NC(=O)CSc2cn(CC(=O)N3CCCCC3)c3ccccc23)c(OC)c1	-12%	.	.	.	.	.
Cc1cc(=O)n2cc(-c3ccccc3)nc2[nH]1	12µM*	12%	26%	?	.	23%
CC(=O)c1cccc(NC(=O)Cn2c(=O)c(CNc3ccc(C)cc3)cc3cc4c(cc32)OCCO4)c1	-7%	.	.	.	.	.
COc1ccc(OCc2cc(C(=O)N[C@H]3CCCCNC3=O)no2)c(Cl)c1	11µM*	?	?	?	.	?
Oc1ccccc1-c1nnc(COc2ccc(Cl)cc2Cl)o1	?	13µM*	-1%	?	?	19%
COc1ccc(-n2nc(C(=O)NCC(=O)N3CCN(c4ccccc4)CC3)c3ccccc3c2=O)c(OC)c1	0.54µM*	0%	?	?	.	?
NC(=O)CN(N=Nc1cccc([N+](=O)[O-])c1)c1cccc([N+](=O)[O-])c1	-1%	-4%	-9%	-18%	-29%	3%
CCC[C@H](Sc1nc(N)nc2nc[nH]c12)C(=O)O	.	.	.	.	-4%[9.22 µM]	.
Cc1cccc(-c2noc(CN(C(=O)COc3ccc(Br)cc3C)C(C)C)n2)c1	-11%	.	.	.	-16%	.
CCCc1cc(=O)[nH]c(SCC(=O)Nc2nc3ccc(OCC)cc3s2)n1	?	6%	3%	?	.	1%
CC(C)(C)c1cc[n+](C2=C([O-])c3ccccc3C(=O)/C2=N\S(=O)(=O)c2ccccc2)cc1	?	-12%	-11%	15µM*	.	-28%
COc1cc(C(=O)NC23CC4CC(CC(C4)C2)C3)cc(OC)c1OC	-1%	3%	-1%	10%	.	-5%
SMILES	FLuc counter	ELG1 genotox	NPC1 prom act	ELG1 DNA repair	SMN2 splice up	Rab9 prom act
O=C(c1cc(COc2c(F)cccc2F)on1)N1CCC(c2ccccc2F)C1 (centres undefined)	15µM*	?	29%	?	.	?
O=C1CCNc2ccc(-c3ccccc3)cc21	15µM*	?	?	?	?	22%
COC(=O)CCC(=O)c1oc2ccccc2c1N	21µM*	?	0%	?	-11%	-6%
Cc1ccc(SCc2cc(=O)[nH]c(/N=C(\N)Nc3ccccc3Sc3ccccc3)n2)cc1	1%	-2%	-4%	-1%	-16%	-4%
C=CCn1c(=NC(=O)c2cccs2)sc2cccc(OC)c21	15µM*	-8%	-1%	-8%	.	14%
CCN(CC)S(=O)(=O)c1ccc(C(=O)OCC(=O)c2ccc3c(c2)NC(=O)CO3)cc1	2%	0%	-12%	1%	-3%	0%
COc1ccc(NCc2nc3ccccc3n2C)cc1	11µM*	5.2µM*	1.8µM*	?	.	2.2µM*
N#CC1=C(N)N2C(=C(C#N)C1c1ccc(Br)cc1)Nc1ccccc12 (centres undefined)	1%	-10%	-13%	2.9µM*	.	-28%
COc1ccc(OCc2cc(C(=O)NC3Cc4ccccc4C3)no2)c(Cl)c1	3%	-5%	-24%	-6%	.	-10%
Cc1ccc(-c2nn(-c3ccccc3)cc2/C=N/NC(=O)c2ccncc2)o1	12µM*	?	-4%	?	14µM*	2%
COC(=O)c1cccc(NC(=O)c2cccc(OC)c2)c1	12µM*	.	.	.	?	.
O=C(NCCc1ccccc1Cl)c1ccc(Cn2c(=O)c3cccn3c3cccnc32)cc1	-2%	.	.	.	.	.
COc1ccccc1NC(=O)CSc1cn(CC(=O)N2CCCC2)c2ccccc12	-9%	.	.	.	.	.
Cc1cccc(NC(=S)NC(=O)/C=C/c2ccco2)c1	?	?	-29%	?	7%	-10%
Nc1ccc(C(=O)Nc2nc3ccccc3s2)cc1	0.38µM*	0.52µM*	0.63µM*	?	1.6µM*	0.4µM*
CC(C)n1ncc2c(C(=O)N3CCN(c4ccccc4)CC3)cc(-c3ccccc3)nc21	-1%	-3%	-8%	?	.	1%
Cc1ccc(C(=O)N2CCN(Cc3ccc4c(c3)OCO4)CC2)o1	1%	0%	-4%	-3%	7%	4%
COc1ccc(CCNC(=O)CCSCc2ccccc2Cl)cc1OC	3%	.	.	.	.	.
Cc1ccc(NC(=O)N2CCN(C(=O)c3nsc4ccccc34)CC2)cc1C	-20%	.	.	.	.	.
O=C(Nc1ccc(N2CCOCC2)cc1)c1cnsn1	0.95µM*	0.16µM*	?	?	2.8µM*	?
Cc1cccc(NC(=O)c2ccc3snnc3c2)c1C	6%	.	.	.	9%	.
